# Source: PubChem BioAssay (NCI)
# Compounds without any hit were thinned out: in the full panel of roughly 83,000, 20% have a hit.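 Negative percent growth values reflect cell death: -40 means 40% of the cells present at the start died, and -100 means all died.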 The source made the active and inactive calls. The calls were made as follows: active = growth percent below 10; inactive = the rest.
# Test system: MDA-MB-468 breast
# Test: NCI-60 one-dose screen, 48 h (100 = growth as untreated, 0 = no growth, -100 = all killed)
# Conditions: 10 µM unless noted
row,SMILES,growth
1,COc1ccccc1CNCCCN1C(=O)c2ccc3c4c(ccc(c24)C1=O)C(=O)N(CCCNCCNCCCN)C3=O,-56.2% (active)
2,O=CN1N=C(c2ccc(Cl)cc2)CC1c1cccc(Nc2ccnc3cc(C(F)(F)F)ccc23)c1 (stereo not given),32.9% (inactive)
3,Fc1cnccc1-c1nc2ccc3[nH]ncc3c2c2c1CCCC2,1.78% (active)
4,C[C@@H]1CC[C@@H]2[C@@H]1[C@H](OC(=O)/C=C/c1ccccc1)[C@]1(C3CCCCC3)C[C@@H](NC(=O)CO)[C@@]2(C)O1,115% (inactive)
5,N#Cc1c(-c2ccccc2)nc2c(c(-c3ccccc3)nn2-c2ccccc2)c1-c1ccc(N2CCOCC2)cc1,80.9% (inactive)
6,O=C(N=Nc1c(O)[nH]c2ccc(F)cc12)c1cc2ccccc2[nH]1,124% (inactive)
7,C1CCC(C(CC2CCCCN2)C2CCCCC2)CC1 (stereo not given),-90.1% (active)
8,O=C(Nc1ccc(CN2CCOCC2)cc1)c1ccc(-c2cc(Cl)ccc2Cl)o1,-56.1% (active)
9,C[n+]1c2ccccc2c(Nc2ccc(N3CCCCC3)cc2)c2[nH]c3ccccc3c21,-73.8% (active)
10,CC(C)(C)N1CCC1CN (stereo not given),97.2% (inactive)
11,OC(c1cc(C(F)(F)F)nc2c(C(F)(F)F)cccc12)C1CCCCN1 (stereo not given),-5.03% (active)
12,CCOC(=O)c1cc(C(=O)c2cc(OC)c(OC)c(OC)c2)n2ccccc12,-7.14% (active)
13,CC1COCC(C)N1C1=C(Cl)C(=O)c2ccccc2C1=O (stereo not given),-92% (active)
14,CCC#CC[C@H](O)C/C=C1/C(=O)C=C[C@@H]1C/C=C\CCCC(=O)OC,12.4% (inactive)
15,CCN(CC)CCNc1ccc([N+](=O)[O-])c2sc3cc(Cl)ccc3c(=O)c12,92.6% (inactive)
16,CC(C)CCNCC(C)(C)O,112% (inactive)
17,CCc1c2c(nc3ccc(OC(=O)NCc4ccc(B5OC(C)(C)C(C)(C)O5)cc4)cc13)-c1cc3c(c(=O)n1C2)COC(=O)[C@]3(O)CC,-33.9% (active)
18,CC1=Nc2cnc(Nc3ccc(N4CCCCC4)cc3)nc2Nc2ccccc21,54.9% (inactive)
19,COc1cc(-c2nn(-c3cccc(NC(=O)CCN4CCN(Cc5ccccc5)CC4)c3)cc2-c2ccncc2)ccc1Cl,1.17% (active)
20,O=[N+]([O-])c1cccc(SSc2cccc([N+](=O)[O-])c2)c1,109% (inactive)

row,SMILES,growth
1,CCN(CC)CCn1c2ccc(OC)cc2c2sc3cc(O)ccc3c(=O)c21,60.3% (inactive)
2,Cc1ccc(S(=O)(=O)NCCNc2nccc(-c3c(-c4ccc(O)cc4)nc4sccn34)n2)cc1,85.3% (inactive)
3,Oc1ccc(Cl)cc1Cc1cc(Cl)ccc1O,19.2% (inactive)
4,CCOC(=O)c1ccc2c(c1)nc(-c1ccc(Cl)cc1)n2-c1cc(C(C)(C)C)[nH]n1,18.7% (inactive)
5,O=C(O)c1cc([N+](=O)[O-])ccc1Cl,109% (inactive)
6,COc1ccc(Cc2cc(-c3ccccc3)nn(Cc3ccccc3)c2=O)cc1OC,42.9% (inactive)
7,COc1cc(Cn2c(SCCC(=O)Nc3ccc(F)cc3)nc3ccccc3c2=O)cc(OC)c1OC,88.1% (inactive)
8,COc1ccc(CCl)c(C)c1OC,109% (inactive)
9,O=C1OC[C@H]2[C@H](c3ccc(O)c(O)c3)c3cc(O)c(O)cc3C[C@H]12,93.3% (inactive)
10,c1ccc(CN2C(c3ccccc3)=Nc3ccccc3C2c2c[nH]c3ccccc23)cc1 (stereo not given),12.4% (inactive)
11,CC(=O)c1cnc(-c2ccccc2)nc1CBr,49.6% (inactive)
12,COC(=O)c1ccc(NC(=O)CSc2nc(-c3ccc(F)cc3)nc3ccccc23)cc1,80.1% (inactive)
13,O=CCCCOCc1ccccc1,112% (inactive)
14,CCCCCCCCCCCCCCCCCCSC(=N)N,67.8% (inactive)
15,O=S(Nc1ccccc1)c1ccc(Cl)cc1 (stereo not given),91.5% (inactive)
16,O=c1oc2ccc(Br)cc2c(=O)n1-c1ccc(Br)cc1F,-11.7% (active)
17,Cc1cc(C)n(-c2nc(-c3cccs3)c(C#N)c(=O)[nH]2)n1,112% (inactive)
18,OC1CCN(CCCOc2c3ccc(Cl)cc3nc3c2oc2ccccc23)CC1,-43.9% (active)
19,NC(=S)c1csc(CCNC(=O)c2ccccc2)n1,109% (inactive)
20,COc1ccc(C2=C(Nc3ccc(C(=O)Nc4ccccc4)cc3)C(=O)N(C)C2=O)cc1,88.1% (inactive)
